Experimental data: PubChem BioAssay (NCATS)
Records with an inconclusive call do not appear. Active and inactive are the calls of the source. Calls come from the whole dose curve; as a rule, active = well fitted cell-killing curve with a large enough effect; inconclusive = small, poorly fitted or top-dose-only effect, or effect the other way; inactive = no such curve, though single readings can be large or run the other way.

Tests used:
[1] = Quantitative High-Throughput drug screen in 47 multiple myeloma cell lines against the NCATS MIPE library collection: MM1R_ATCC cell viability assay (AID 1918981); note: nearly all actives have a fitted effect of over 35% in size; note: potency is the fitted concentration of half-maximal effect
Summary of the method: (§1)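 ATP-based luminescence (CellTiter-Glo, 5 min RT incubation) quantified surviving cells following two days' treatment with MIPE 4.0 agents at 37 °C, 5% CO2.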

[2] = Quantitative High-Throughput drug screen in 47 multiple myeloma cell lines against the NCATS MIPE library collection: LP1_DSMZ cell viability assay (AID 1918982); note: nearly all actives have a fitted effect of over 35% in size; note: potency is the fitted concentration of half-maximal effect
Summary of the method: as §1

[3] = Quantitative High-Throughput drug screen in 47 multiple myeloma cell lines against the NCATS MIPE library collection: KMS34_JCRB cell viability assay (AID 1918985); note: nearly all actives have a fitted effect of over 40% in size; note: potency is the fitted concentration of half-maximal effect
Summary of the method: as §1

[4] = Quantitative High-Throughput drug screen in 47 multiple myeloma cell lines against the NCATS MIPE library collection: OPM1_PLB cell viability assay (AID 1918989); note: nearly all actives have a fitted effect of over 40% in size; note: potency is the fitted concentration of half-maximal effect
Summary of the method: as §1

[5] = Quantitative High-Throughput drug screen in 47 multiple myeloma cell lines against the NCATS MIPE library collection: U266_ATCC cell viability assay (AID 1919864); note: nearly all actives have a fitted effect of over 35% in size; note: potency is the fitted concentration of half-maximal effect
Summary of the method: as §1

[6] = Quantitative High-Throughput drug screen in 47 multiple myeloma cell lines against the NCATS MIPE library collection: XG6_PLB cell viability assay (AID 1919865); note: nearly all actives have a fitted effect of over 40% in size; note: potency is the fitted concentration of half-maximal effect
Summary of the method: as §1

[7] = Quantitative High-Throughput drug screen in 47 multiple myeloma cell lines against the NCATS MIPE library collection: VP6_DJ cell viability assay (AID 1919867); note: nearly all actives have a fitted effect of over 40% in size; note: potency is the fitted concentration of half-maximal effect
Summary of the method: as §1

[8] = Quantitative High-Throughput drug screen in 47 multiple myeloma cell lines against the NCATS MIPE library collection: PE2_PLB cell viability assay (AID 1919869); note: nearly all actives have a fitted effect of over 35% in size; note: potency is the fitted concentration of half-maximal effect
Summary of the method: as §1

[9] = Quantitative High-Throughput drug screen in 47 multiple myeloma cell lines against the NCATS MIPE library collection: RPMI8226_ATCC cell viability assay (AID 1919871); note: nearly all actives have a fitted effect of over 30% in size; note: potency is the fitted concentration of half-maximal effect
Summary of the method: as §1

[10] = Quantitative High-Throughput drug screen in 47 multiple myeloma cell lines against the NCATS MIPE library collection: OPM2_DSMZ cell viability assay (AID 1919872); note: nearly all actives have a fitted effect of over 30% in size; note: potency is the fitted concentration of half-maximal effect
Summary of the method: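 We plated 500 myeloma cells per well, pinned in MIPE 4.0 compounds, and incubated for 48 hours at 37C. ATP was then quantified with CellTiter-Glo, with DMSO and media-only wells defining 100% and 0%.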

[11] = Quantitative High-Throughput drug screen in 47 multiple myeloma cell lines against the NCATS MIPE library collection: KMS11_JCRBsus cell viability assay (AID 1919873); note: nearly all actives have a fitted effect of over 50% in size; note: potency is the fitted concentration of half-maximal effect
Summary of the method: as §1

[12] = Quantitative High-Throughput drug screen in 47 multiple myeloma cell lines against the NCATS MIPE library collection: PCM6_Riken cell viability assay (AID 1919870); note: nearly all actives have a fitted effect of over 30% in size; note: potency is the fitted concentration of half-maximal effect
Summary of the method: as §1

[13] = Quantitative High-Throughput drug screen in 47 multiple myeloma cell lines against the NCATS MIPE library collection: L363_DSMZ cell viability assay (AID 1918984); conditions: L363 myeloma viability, CellTiter-Glo ATP luminescence, 48 h; viability (% of control): at 45.8 µM (top of the series); note: nearly all actives have a fitted effect of over 40% in size; note: potency is the fitted concentration of half-maximal effect
Summary of the method: as §1

[14] = Quantitative High-Throughput drug screen in 47 multiple myeloma cell lines against the NCATS MIPE library collection: OCIMY5_PLB cell viability assay (AID 1918988); note: nearly all actives have a fitted effect of over 65% in size; note: potency is the fitted concentration of half-maximal effect
Summary of the method: as §1

[15] = Quantitative High-Throughput drug screen in 47 multiple myeloma cell lines against the NCATS MIPE library collection: KMS28BM_JCRB cell viability assay (AID 1919874); note: nearly all actives have a fitted effect of over 35% in size; note: potency is the fitted concentration of half-maximal effect
Summary of the method: as §1

[16] = Quantitative High-Throughput drug screen in 47 multiple myeloma cell lines against the NCATS MIPE library collection: XG1_PLB cell viability assay (AID 1919866); note: nearly all actives have a fitted effect of over 35% in size; note: potency is the fitted concentration of half-maximal effect
Summary of the method: as §1

[17] = Quantitative High-Throughput drug screen in 47 multiple myeloma cell lines against the NCATS MIPE library collection: OCIMY7_PLB cell viability assay (AID 1918987); conditions: OCI-MY7 myeloma viability, CellTiter-Glo ATP, 48 h; viability (% of DMSO): at 45.8 µM (top of the series); note: nearly all actives have a fitted effect of over 65% in size; note: potency is the fitted concentration of half-maximal effect
Summary of the method: as §1

[18] = Quantitative High-Throughput drug screen in 47 multiple myeloma cell lines against the NCATS MIPE library collection: SKMM1_PLB cell viability assay (AID 1919863); conditions: SKMM1 myeloma viability, CellTiter-Glo ATP, 48 h; viability: hits give low values; note: nearly all actives have a fitted effect of over 35% in size; note: potency is the fitted concentration of half-maximal effect
Summary of the method: as §1

[19] = Quantitative High-Throughput drug screen in 47 multiple myeloma cell lines against the NCATS MIPE library collection: UTMC2_PLB cell viability assay (AID 1919868); conditions: CellTiter-Glo ATP luminescence, 48 h; viability (% of DMSO control): at 45.8 µM (top of the series); note: nearly all actives have a fitted effect of over 55% in size
Summary of the method: as §1

[20] = Quantitative High-Throughput drug screen in 47 multiple myeloma cell lines against the NCATS MIPE library collection: KMS28PE_JCRB cell viability assay (AID 1918983); note: nearly all actives have a fitted effect of over 35% in size; note: potency is the fitted concentration of half-maximal effect
Summary of the method: as §1

CC(C)(F)C[C@H](N[C@@H](c1ccc(-c2ccc(S(C)(=O)=O)cc2)cc1)C(F)(F)F)C(=O)NC1(C#N)CC1
inactive: Potency [1] | Potency [2] | Potency [3] | Potency [5] | Potency [6] | Potency [7] | Potency [10] | Potency [11]
active: Potency [4] 5.9 µM | Potency [8] 6.62 µM | Potency [9] 20.9 µM

COc1cc2ncn(-c3cc(OCc4ccccc4S(C)(=O)=O)c(C#N)s3)c2cc1OC
active: Potency [8] 1.05 µM
inactive: Potency [1] | Potency [2] | Potency [3] | Potency [12] | Potency [9] | Potency [10]

CCCCCCOC(=O)N=C(N)c1ccc(NCc2nc3cc(C(=O)N(CCC(=O)OCC)c4ccccn4)ccc3n2C)cc1
active: Potency [1] 20.9 µM | Potency [2] 14.8 µM | Potency [13] 13.2 µM | Potency [14] 20.9 µM | Potency [6] 11.8 µM | Potency [8] 13.2 µM | Potency [12] 20.9 µM | Potency [9] 18.7 µM | Potency [15] 23.5 µM

O=C(O)CCNc1cc(N2CCc3ccccc3CC2)nc(-c2ccccn2)n1
active: Potency [1] 16.6 µM | Potency [14] 23.5 µM | Potency [4] 5.26 µM | Potency [16] 20.9 µM
inactive: Potency [2] | Potency [5] | Potency [6] | Potency [8] | Potency [9] | Potency [10] | Potency [11]

CC(C)(CO)[C@@H](O)C(=O)NCCC(=O)O
inactive: Potency [1] | Potency [2] | Potency [17] | Potency [14] | Potency [4] | viability [18] 102% | Potency [16] | Potency [8] | Potency [9] | Potency [10] | Potency [11] | Potency [15]
active: Potency [6] 20.9 µM | Potency [12] 16.6 µM

OC[C@H]1O[C@@H](OCCc2ccc(O)cc2)[C@H](O)[C@@H](O)[C@H]1O
active: Potency [5] 20.9 µM | Potency [6] 5.9 µM | Potency [7] 0.662 µM
inactive: Potency [1] | Potency [2] | Potency [13] | Potency [8] | Potency [9] | Potency [10] | Potency [11]

Cc1ccc(NC(=O)Nc2cc(C(F)(F)F)ccc2F)cc1Nc1ccc2c(c1)NC(=O)C2=Cc1ccc[nH]1
active: Potency [1] 26.4 µM | Potency [2] 26.4 µM | Potency [13] 7.43 µM | Potency [17] 2.96 µM | Potency [14] 23.5 µM | Potency [4] 4.69 µM | Potency [6] 5.26 µM | Potency [16] 6.62 µM | Potency [7] 5.26 µM | Potency [8] 4.18 µM | Potency [12] 3.32 µM

C[C@@]1(c2cc(-c3cncnc3)c(F)cc2F)CCSC(N)=N1
inactive: Potency [1] | Potency [2] | Potency [3] | Potency [5] | Potency [19] | Potency [9]
active: Potency [13] 1.48 µM | Potency [12] 2.96 µM | Potency [15] 13.2 µM

N#CC(=C1Nc2ccccc2S1)c1ccnc(OCc2ccc(CN3CCOCC3)cc2)n1
active: Potency [1] 14.8 µM | Potency [2] 20.9 µM | Potency [13] 0.0372 µM | Potency [3] 18.7 µM | Potency [14] 8.33 µM | Potency [4] 16.6 µM | Potency [5] 5.26 µM | Potency [6] 1.18 µM | Potency [16] 1.18 µM | Potency [8] 5.26 µM | Potency [9] 20.9 µM

Cc1csc(-c2nnc(Nc3ccc(Oc4ncccc4-c4ccnc(N)n4)cc3)c3ccccc23)c1
active: Potency [1] 20.9 µM | Potency [2] 20.9 µM | Potency [13] 20.9 µM | Potency [4] 18.7 µM | Potency [5] 23.5 µM | Potency [16] 0.469 µM | Potency [12] 20.9 µM

COC1CCC(C(=O)c2ccc3nc4c(cc3c2)CCCO4)CC1 (configuration not stated)
active: Potency [1] 18.7 µM | Potency [20] 23.5 µM | Potency [13] 23.5 µM | Potency [3] 29.6 µM | Potency [14] 26.4 µM | Potency [4] 14.8 µM | Potency [18] 26.4 µM | Potency [5] 18.7 µM | Potency [6] 16.6 µM | Potency [16] 14.8 µM | Potency [7] 13.2 µM | Potency [8] 18.7 µM | Potency [12] 16.6 µM | Potency [9] 20.9 µM | Potency [10] 23.5 µM

CN1CC(=O)N2C(Cc3c([nH]c4ccccc34)[C@H]2c2ccc3c(c2)OCO3)C1=O (some centres not stated)
inactive: Potency [1] | Potency [20] | Potency [13] | Potency [4] | viability [18] 129% | Potency [5] | Potency [16] | Potency [7] | Potency [8] | Potency [11] | Potency [15]

Clc1ccc(COC(Cn2ccnc2)c2ccc(Cl)cc2Cl)c(Cl)c1 (configuration not stated)
active: Potency [1] 23.5 µM | Potency [20] 18.7 µM | Potency [13] 20.9 µM | Potency [14] 26.4 µM | Potency [4] 18.7 µM | Potency [18] 20.9 µM | Potency [6] 18.7 µM | Potency [7] 18.7 µM | Potency [12] 20.9 µM | Potency [11] 23.5 µM | Potency [15] 20.9 µM

O=C1C(c2c(O)[nH]c3ccccc23)=Nc2ccccc21
inactive: Potency [13] | Potency [11]
active: Potency [1] 1.48 µM | Potency [20] 9.35 µM | Potency [3] 7.43 µM | Potency [14] 1.32 µM | Potency [5] 1.66 µM | Potency [6] 0.296 µM | Potency [16] 0.418 µM | Potency [8] 1.66 µM
